16 compounds from PubChem BioAssay AID588651 (The Scripps Research Institute Molecular Screening Center, 2011) can be followed below.

This experiment has as its system Fam108b. In words: Fam108b inhibition by ABPP, late-stage follow-up, biochemical, gel-based ABPP, recombinant soluble Fam108b, HTS hits, complex proteome (AID 588651).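 Further: Fam108b spiked into mouse brain membrane proteome.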 Particulars: FP-rhodamine labeling in proteome, at 20 µM, hits give high values.

A number with no mark means an inactive call. Activity calls are given as the source filed them. No stated cut-off is given here; in the data, active means inhibition above about 65%; inactive means the rest.

By inhibition is commonly meant the change of the read-out against control, counted positive when it falls.

`Cc1ccc(-n2c(O)c(/C=N/Nc3ccc(S(=O)(=O)N4CCOCC4)cc3[N+](=O)[O-])c3ccccc3c2=O)c(C)c1`: the inhibition was 40%.

For `CSC[C@@H]1NC(=S)N(c2ccc(C)cc2)C1=O`, the inhibition is 0%.

As for `O=C(NCC1CC1)c1ccc(Nc2nc3ccc(Br)cc3[nH]2)cc1`, the inhibition is 0%.

With `Fc1ccc2nc(Nc3nc4cc5c(cc4s3)OCO5)sc2c1`, the inhibition was 0%.

As for `COc1cc2cc(C(=O)NN=Cc3ccccc3Cl)[nH]c2cc1OC`, the inhibition was 10%.

As to `Nc1cc2nsnc2cc1Br`, the inhibition is 0%.

`O=S(=O)(c1cc(O)ccc1O)c1cccc2c(S(=O)(=O)c3cc(O)ccc3O)cccc12`: the inhibition was 10%.

As to `CC(C)(C)c1nc2scc(-c3cccs3)c2c(=O)o1`, the inhibition was 80% (active).

For `Cc1nc2scc(-c3ccccc3)c2c(=O)o1`, the inhibition is 80% (active).

For `O=C1C(Cl)=C(Nc2ccc3cn[nH]c3c2)C(=O)c2ccccc21`, the inhibition was 0%.

On to `O=C(Nc1cccc(C(F)(F)F)c1)Nc1ccc(N2CCCC2)c(S(=O)(=O)Nc2ccccc2Cl)c1`, for which the inhibition was 98% (active).

With `Cc1[nH]c2ccccc2c1C=NNC(=O)c1cccc(S(=O)(=O)Nc2cccc(C(F)(F)F)c2)c1`, the inhibition was 60%.

In the case of `Cc1ccc(S(=O)(=O)N=C2C=C(Sc3ncn[nH]3)C(=O)c3ccccc32)cc1`, the inhibition is 90% (active).

On to `O=C(NC1CCCCC1)c1sc(=S)n2c1[nH]c(=O)c1ccccc12`, for which the inhibition is 0%.

Turning to `CCc1ccc(S(=O)(=O)N=C2C=C(Sc3ncn[nH]3)C(=O)c3ccccc32)cc1`, the inhibition was 60%.

In the case of `Cc1ccccc1NC1=C/C(=N\S(=O)(=O)c2cccs2)c2ccccc2C1=O`, the inhibition is 0%.
